# ELG1 repair inh – ELG1-dependent DNA repair inhibition. Potency, µM (doses to about 46.1 µM), for inactives: top-dose activity change, negative = inhibition, most hits filed as inhibitors. 2.3% of 330,000 active. HEK293T ELG1-luciferase reporter, luminescence, 16 h; DNA damage induced by 5-fluorouridine. AID 504467; further: on the % scale 0 is the no-effect control and ±100 the full control effect; nearly all actives have a fitted effect of over 55% in size
#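 Quantitative HTS, concentration-response format. 2,000 cells/well co-treated with 5-fluorouridine and compound, 16 hr in 5% CO2 at 37 °C; ONE-Glo luminescence read after 30 min.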
# NPC1 prom act – activates the NPC1 promoter; Potency, µM (top dose mostly 9.22 µM), without a hit: top-dose activation, actives largely listed as activators; 2.4% of 320,000 active; AID 485313; Huh7 NPC1 promoter luciferase reporter, 24 h; further: % of control where 0% means no effect; nearly all actives have a fitted effect of over 60% in size
#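 Stable NPC1-promoter luciferase Huh7 line; cpd (DMSO) 24 h, 37 °C, 5% CO2; Amplite luciferase reagent 10 min RT; luminescence readout. qHTS format.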
# SMN2 splice enh – increases expression of the SMN2 splice variant | HEK293 SMN2-luciferase splicing reporter, luminescence, 30-36 h | Potency, µM (series often up to 46.1 µM), for inactives: at the top dose activity change, positive = activation, most hits filed as activators | 2.8% of 210,000 active; further: % of control where 0% means no effect; nearly all actives have a fitted effect of over 55% in size
#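 qHTS luciferase splicing reporter: luminescence rises when SMN2 exon 7 is included in transfected HEK293 cells. Compound exposure lasted 30-36 h at 37C, with 4.5 mM final sodium butyrate as control, followed by a ONE-Glo read.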
# Rab9 promoter act – activates the Rab9 promoter | Huh7 Rab9 promoter-luciferase reporter, luminescence, 24 h | Potency, µM (series often up to 9.22 µM), for the others: at the top dose activation, negative = inhibition, usual class: activators | 2.8% of 320,000 active | AID 485297; further: % of control where 0% means no effect; nearly all actives have a fitted effect of over 60% in size
#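 Stable Rab9-luc Huh7, 1500 cells/well, 2 h settle; cmpd in DMSO, 24 h, 37 °C/5% CO2; luciferase reagent 10 min RT; luminescence.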
# ELG1 genotox – genotoxicity induction in ELG1-luciferase HEK293T cells. AID 504466. 1.3% of 330,000 active. HEK293T ELG1-luciferase reporter, luminescence, 16 h. Potency, µM (top dose mostly 46 µM), inactives show at the top dose activity change, positive = activation, hits mostly activators; further: % of control where 0% means no effect; nearly all actives have a fitted effect of over 60% in size
#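 HEK293T cells expressing luciferase-tagged ELG1 were exposed to compound or DMSO vehicle for 16 hr at 37 °C and 5% CO2. Luciferase activity was then measured with ONE-Glo after 30 min at room temperature.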
# FLuc counter – counter-screen for miR-21 project: firefly luciferase inhibitors or activators; purified FLuc, Km substrates, luminescence inhibition; 6.9% of 360,000 active; Potency, µM (top dose mostly 57.5 µM), inactives show at the highest dose activity change, negative = inhibition, hits mostly inhibitors; AID 588342;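 further: plate controls were vehicle for no effect and reference inhibitor for full effect; nearly all actives have a fitted effect of over 55% in size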
# Target sequence (P08659 whole entry, looked up): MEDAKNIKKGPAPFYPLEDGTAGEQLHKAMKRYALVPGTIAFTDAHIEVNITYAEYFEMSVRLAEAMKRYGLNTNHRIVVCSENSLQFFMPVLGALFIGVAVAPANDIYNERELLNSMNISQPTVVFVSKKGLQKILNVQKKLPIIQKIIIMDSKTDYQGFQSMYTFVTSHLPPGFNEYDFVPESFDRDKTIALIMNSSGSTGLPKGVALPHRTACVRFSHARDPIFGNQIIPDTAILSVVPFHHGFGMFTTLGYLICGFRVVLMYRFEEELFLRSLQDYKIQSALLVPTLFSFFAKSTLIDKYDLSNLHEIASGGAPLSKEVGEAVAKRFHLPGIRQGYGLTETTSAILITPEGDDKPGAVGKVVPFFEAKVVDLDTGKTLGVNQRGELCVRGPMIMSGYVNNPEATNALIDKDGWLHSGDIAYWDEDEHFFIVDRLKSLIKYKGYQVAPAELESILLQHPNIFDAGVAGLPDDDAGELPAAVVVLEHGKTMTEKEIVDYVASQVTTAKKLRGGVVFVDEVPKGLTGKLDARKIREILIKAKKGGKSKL
#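 Purified P. pyralis luciferase, 10 nM final, with Km-level 10 uM D-luciferin and 10 uM ATP in 50 mM Tris acetate pH 7.5, 10 mM Mg acetate, 0.01% Tween-20, 0.05% BSA; 6-point qHTS titration about 60 µM downward; luminescence read.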
# Numbers without * were called inactive; u = inconclusive; x = not tested or not shown. Only some compounds are listed: those with a hit (about 9.2% of all), similar ones and a draw of the others. The call rests on the fitted dose curve; in most records, active means well fitted curve in the direction sought with a large enough effect; inconclusive means small, poorly fitted or top-dose-only effect, or another doubt; inactive means no such curve, though single readings can be large; an effect the other way counts as inactive or inconclusive. Potency means the concentration at half of the fitted maximal effect.
SMILES,ELG1 repair inh,NPC1 prom act,SMN2 splice enh,Rab9 promoter act,ELG1 genotox,FLuc counter
Cc1ccc(NC(=O)NCc2cccn2Cc2ccccc2)c(C)c1,x,x,x,x,x,-2%
Cc1cccc(NS(=O)(=O)c2ccc(C)c(C(=O)OCC(=O)Nc3cc(C)on3)c2)c1,7%,0%,20µM*,0%,-5%,3%
Cc1cc2ccc3ccccc3c2cc1CN(C)C,u,10%,x,24%,6%,7.6µM*
CC(C)CC(=O)Nc1ccc(C(=O)COC(=O)Cc2n[nH]c(=O)c3ccccc23)cc1,4%,-1%,x,1%,4%,0%
CC(C)(C)OC(=O)C1=NOC2(C=CC(=O)C=C2)C1,x,x,14%,x,x,x
COc1ccc(Nc2nc(C(=O)N3CCc4cc(OC)c(OC)cc4C3)cs2)cc1,16µM*,3%,x,-5%,-9%,-6%
Cc1cc(C(=O)COc2ncnc3sccc23)c(C)n1C1CC1,u,u,7%,u,u,-13%
COc1ccc(-c2csc(N(CCCN(C)C)C(=O)c3ccccc3F)n2)cc1,-8%,-2%,x,-2%,0%,1%
CC(C)(C)c1cc(Cl)c(O)c(NC(=S)NC(=O)c2cccnc2)c1,9.2µM*,-10%,-78%,-2%,-5%,u
Cc1ccc(CONC(=O)c2ccccc2)cc1,u,u,x,u,u,15µM*
O=[N+]([O-])c1ccc2ncnc(Nc3ccc4c(c3)OCCO4)c2c1,u,14%,-1%,0%,-9%,0%
COc1ccc(CCNC(=O)c2cc3c(cc2Cl)N2CCCCCC2=NS3(=O)=O)cc1,0%,10%,x,6%,-4%,-1%
NC(=O)c1ccccc1-c1nc(-c2ccccc2)no1,u,u,21%,u,u,24µM*
N#C/C(=C\c1ccc(-c2ccc(Br)cc2)o1)C(=O)Nc1ccccc1O,x,x,-2%,x,x,-2%
C=CCn1c(C)cc(C(=O)Cn2ncc(Cl)c(Cl)c2=O)c1C,u,-16%,u,-25%,-15%,5.4µM*
O=C(Nc1ccc(F)cc1)Nc1ccc(N2CCOCC2)c2nonc12,u,u,u,2.2µM*,u,u
CN(C)C(=S)Nc1nc2ccccc2s1,u,u,x,u,u,12µM*
NC(=O)c1ccccc1OCC(=O)Nc1ccc2c(c1)OCCO2,u,u,x,3.2µM*,u,8.5µM*
CCOC(=O)c1c(C)[nH]c(N=Nc2ccccc2)c1C,u,u,4%,u,12µM*,12µM*
O=C(CN1CCc2ccccc21)Nc1ccc2c(c1)OCCCO2,u,u,x,u,u,12µM*
O=C(CSc1nc(C2CC2)nc2ccccc12)Nc1ccccc1N1CCOCC1,u,-3%,-31%,-8%,-16%,7%
Cn1cc(/C=C2\SC(=S)N(NC(=O)c3ccccc3)C2=O)c2ccccc21,-21%,8%,-1%,2%,2%,u
Cc1cc(C)c(NC(=O)COC(=O)CCn2c(C)csc2=O)c(C)c1,12%,-3%,x,14%,1%,5%
O=C(/C=C/c1ccccc1)OCc1cncs1,u,29%,7%,u,u,27µM*
CSc1ncc(Cl)c(C(=O)Nc2ccc(S(=O)(=O)N3CCC(C)CC3)cc2)n1,x,x,-56%,x,x,-3%
c1ccc(N2OCC3Cn4c(nc5ccccc54)C32)cc1 (stereo not given),u,8%,x,5%,16%,19µM*
CCCCN1CC(=O)N2Cc3[nH]c4ccccc4c3C[C@H]2C1=O,3%,-2%,x,-3%,0%,0%
O=C(/C=C/c1ccccc1Cl)N1CCOCC1,u,23%,x,4%,13%,u
CC(NC(=O)CCNC(=O)N1CCn2c1nc1ccccc12)c1ccccc1 (stereo not given),6%,-10%,x,4%,1%,-1%
O=S(=O)(c1ccc(C2CCCCC2)cc1)N1CCN(c2cc(Cl)ccc2Cl)CC1,x,x,5%,x,x,-5%

# High-throughput results from PubChem.
